Assay results published in the antibiotic and cytotoxicity screens of Wong et al. (2023).
About 3,300 (8.5%) of roughly 39,000 compounds were called active. What follows is part of a selection rich in actives, with near analogues and random picks from the rest.

test system: HepG2; assay: cytotoxicity call (relative viability < 0.9); conditions: 10 µM

With `O=C(O)CNc1ncccc1O` as the compound, how does the cytotoxicity call read?
Its cytotoxicity call is “inactive”.

Which cytotoxicity call does the source give for `COc1ccccc1-c1ccc2n(c1=O)C[C@H]1[C@H](CO)[C@@H](C(=O)NCC3CC3)N(S(C)(=O)=O)[C@@H]21` here?
Its cytotoxicity call is “inactive”.

For `COCC#Cc1ccc2c(c1)O[C@H](CN(C)Cc1ccc(F)cc1)[C@H](C)CN([C@@H](C)CO)S2(=O)=O`, which cytotoxicity call is on record?
The cytotoxicity call was “inactive”.

Which cytotoxicity call does the source give for `C[C@@H]1CCCCO[C@H](CN(C)C(=O)c2ccccc2)[C@@H](C)CN([C@H](C)CO)C(=O)c2cc(NS(=O)(=O)c3ccccc3)ccc2O1` here?
Its cytotoxicity call is “inactive”.

With `CCS(=O)(=O)Nc1ccc2c(c1)C(=O)N(C)[C@@H]1CC[C@@H](CC(=O)N[C@@H]3CCN(Cc4ccccc4)C3)O[C@@H]1CO2` as the compound, how does the cytotoxicity call read?
The cytotoxicity call was “inactive”.

`COc1ccc(S(=O)(=O)N(C)C[C@H]2OCCCC[C@H](C)Oc3ccc(NC(=O)Nc4ccccc4)cc3C(=O)N([C@@H](C)CO)C[C@H]2C)cc1` was tested. Which cytotoxicity call did it give?
The cytotoxicity call was “inactive”.

`CS(=O)(=O)Nc1ccc2c(c1)[C@H]1C[C@@H](CC(=O)NCC3CC3)O[C@H](CO)[C@H]1O2` was tested. Which cytotoxicity call did it give?
Its cytotoxicity call is “inactive”.

For `C[C@H]1CCCCO[C@@H](CN(C)Cc2ccccc2)[C@@H](C)CN([C@@H](C)CO)C(=O)c2cc(NC(=O)Cc3ccccc3)ccc2O1`, which cytotoxicity call is on record?
The cytotoxicity call was “inactive”.

How did the cytotoxicity call turn out when `CN(C)CCCN1c2ccccc2Sc2ccc(Cl)cc21.Cl` was run?
The cytotoxicity call was “active”.

How did the cytotoxicity call turn out when `C[C@@H]1CN([C@H](C)CO)C(=O)c2cccc(NC(=O)Nc3ccc(F)cc3)c2O[C@H]1CN(C)CC1CCCCC1` was run?
Its cytotoxicity call is “inactive”.

Which cytotoxicity call does the source give for `COc1cccc(-c2ccc3c(c2)O[C@@H](CN(C)C(=O)C2CC2)[C@@H](C)CN([C@@H](C)CO)S3(=O)=O)c1` here?
The cytotoxicity call was “inactive”.

For `C[C@@H]1CN([C@@H](C)CO)C(=O)Cc2cc(NC(=O)NC3CCCCC3)ccc2O[C@@H]1CN(C)Cc1ccc(Cl)c(Cl)c1`, which cytotoxicity call is on record?
Its cytotoxicity call is “active”.

With `COCCOC(=O)N1C(=O)[C@@]2(c3ccccc31)[C@H](C(=O)N1CCCCCCC1)[C@H]1C(=O)O[C@H](c3ccccc3)[C@H](c3ccccc3)N1[C@@H]2c1ccccc1OCCO` as the compound, how does the cytotoxicity call read?
The cytotoxicity call was “inactive”.

With `O=C(Nc1ccccc1)N1c2ccccc2CCc2ccccc21` as the compound, how does the cytotoxicity call read?
The cytotoxicity call was “inactive”.

Which cytotoxicity call does the source give for `Cc1ccc(S(=O)(=O)Nc2ccc3c(c2)C(=O)N([C@@H](C)CO)C[C@H](C)[C@H](CN(C)C(=O)Nc2ccc(F)cc2)OCCCC[C@@H](C)O3)cc1` here?
Its cytotoxicity call is “inactive”.

For `CON=C(C(=O)N[C@@H]1C(=O)N2C(C(=O)O)=C(CSc3nc(=O)c(O)nn3C)CS[C@H]12)c1csc(N)n1`, which cytotoxicity call is on record?
The cytotoxicity call was “inactive”.

For `COc1ccc(C#Cc2ccc3c(c2)O[C@H](CN(C)S(=O)(=O)c2ccccc2F)[C@H](C)CN([C@@H](C)CO)S3(=O)=O)cc1`, which cytotoxicity call is on record?
The cytotoxicity call was “inactive”.

How did the cytotoxicity call turn out when `CN(C)CC(=O)N[C@@H]1CC[C@H](CCNC(=O)C2CC2)O[C@H]1CO` was run?
The cytotoxicity call was “inactive”.

With `Cc1c(C(=O)Nc2ccc3ccccc3c2)oc2ccccc12` as the compound, how does the cytotoxicity call read?
The cytotoxicity call was “active”.
